# The panel holds about 79,000 compounds, 15% with a hit somewhere; the sample as a whole holds those more often. A number with no mark means an inactive call. Active and inactive are the calls of the source. No stated cut-off is given here; in the data, active means growth inhibition above about 70%; inactive means the rest.
# Columns and labels:
# [1] = NCI Yeast Anticancer Drug Screen. Data for the mlh1 strain (AID 171);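 further: 0% = growth of vehicle-treated control cultures of the same strain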; details: S. cerevisiae mlh1 strain growth inhibition, hits give high values
# Outline: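 Steps: expose the defined-mutant yeast strain to compound; expose a parallel culture to vehicle; measure growth; express compound effect as inhibition relative to the vehicle culture.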
# [2] = NCI Yeast Anticancer Drug Screen. Data for the sgs1 strain (AID 173);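 further: 0% = growth of vehicle-only control cultures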; details: S. cerevisiae sgs1 mutant, hits give high values
# Outline: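 Treat defined-mutant yeast with compound; measure growth; calculate inhibition relative to vehicle-treated cells.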
# [3] = NCI Yeast Anticancer Drug Screen. Data for the mlh1 rad18 strain (AID 175); details: S. cerevisiae mlh1 rad18 strain growth inhibition, hits give high values
# Outline: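 Test agents were incubated with a yeast strain of defined genotype (DNA damage repair defect). Inhibition of growth was derived by comparison with vehicle-exposed cultures.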
# [4] = NCI Yeast Anticancer Drug Screen. Data for the rad18 strain (AID 177); details: S. cerevisiae rad18 mutant growth inhibition, hits give high values
# Outline: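 A genetically defined yeast mutant impaired in DNA damage repair was treated with test compounds, then its growth was measured against cultures receiving vehicle alone.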
# [5] = NCI Yeast Anticancer Drug Screen. Data for the wt1 strain (AID 149);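 further: 0% = growth of vehicle-treated wt1 cultures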; details: S. cerevisiae wt1 strain (SPY 50644) growth inhibition, hits give high values
# Outline: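 Readout: yeast growth inhibition, normalised to vehicle controls, in the wt1 strain exposed to test compounds.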
# [6] = NCI Yeast Anticancer Drug Screen. Data for the rad50EPP+ strain (AID 151);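 further: 0% = growth of vehicle-treated control cultures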; details: S. cerevisiae rad50 mutant strain, hits give high values
# Outline: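 Exposing the rad50EPP+ strain to each compound, growth was compared with vehicle-only cultures to give inhibition.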
# [7] = NCI Yeast Anticancer Drug Screen. Data for the mgt1 strain (AID 153); details: S. cerevisiae mgt1 mutant growth inhibition, hits give high values
# Outline: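 Genetically defined yeast (mgt1) treated with compound; inhibition of growth expressed against vehicle-treated controls.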
# [8] = NCI Yeast Anticancer Drug Screen. Data for the rad50 strain (AID 155);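 further: 0% = growth of vehicle-only cultures of the same strain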; details: S. cerevisiae rad50 strain growth inhibition, hits give high values
# Outline: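 Compounds were tested on a yeast strain with an engineered DNA damage repair alteration; the reported value is growth inhibition normalised to vehicle treatment.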
# [9] = NCI Yeast Anticancer Drug Screen. Data for the mec2-1 strain (AID 157); details: S. cerevisiae mec2-1 strain, hits give high values
# Outline: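 Readout is yeast growth inhibition, normalised to vehicle-treated controls, in the mec2-1 strain exposed to compound.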
# [10] = NCI Yeast Anticancer Drug Screen. Data for the rad14 strain (AID 159);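 further: 0% = growth of vehicle-treated control cultures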; details: S. cerevisiae rad14 strain growth inhibition, hits give high values
# Outline: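 Compound-treated yeast with a defined DNA-repair lesion; growth inhibition normalised to vehicle-treated cultures.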
# [11] = NCI Yeast Anticancer Drug Screen. Data for the sgs1 mgt1 strain (AID 161);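 further: 0% = growth of cultures given vehicle only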; details: S. cerevisiae sgs1 mgt1 strain, hits give high values
# Outline: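 Growth of a repair-deficient yeast mutant was monitored after compound treatment and expressed as inhibition relative to vehicle-treated cultures.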
# [12] = NCI Yeast Anticancer Drug Screen. Data for the CLN2oe strain (AID 163);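 further: 0% = growth of vehicle-only control cultures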; details: S. cerevisiae CLN2oe strain, hits give high values
# Outline: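 Values reflect how much compound exposure reduced yeast growth, referenced to vehicle-exposed cells. Assay organism is a strain with a defined genetic change affecting cell-cycle control.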
# [13] = NCI Yeast Anticancer Drug Screen. Data for the cln2 rad14 strain (AID 165);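 further: 0% = growth equal to vehicle treated cultures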; details: S. cerevisiae cln2 rad14 strain, hits give high values
# Outline: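 Relative to vehicle controls, growth inhibition of compound-treated cln2 rad14 yeast was recorded.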
# [14] = NCI Yeast Anticancer Drug Screen. Data for the bub3 strain (AID 167); details: S. cerevisiae bub3 mutant strain, hits give high values
# Outline: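 Growth of a checkpoint-deficient yeast mutant is measured after compound exposure. Values represent inhibition relative to vehicle.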
# [15] = NCI Yeast Anticancer Drug Screen. Data for the wt2 strain (AID 169);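 further: 0% = growth of vehicle-treated yeast cultures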; details: S. cerevisiae wt2 strain growth inhibition, hits give high values
# Outline: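 Values express reduction in yeast growth under compound treatment, referenced to vehicle-treated cells.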
# [16] = at 5.0 µM (retest, dose inferred, filed as 0.5)
# [17] = at 50.0 µM (retest, dose inferred, filed as 5.0)
smiles,measurement,setting,value
CCOP(=O)(OCC)/C(C#N)=C/c1cccc(Oc2ccccc2)c1,growth inhibition,[1]; at 1.2 µM,-2%
same,growth inhibition,[1]; at 3.7 µM,9%
same,growth inhibition,[1]; at 11.0 µM,48%
same,growth inhibition,[1]; at 33.0 µM,96% (active)
same,growth inhibition,[1]; at 100.0 µM,97% (active)
same,growth inhibition,[2]; at 1.2 µM,10%
same,growth inhibition,[2]; at 3.7 µM,3%
same,growth inhibition,[2]; at 11.0 µM,44%
same,growth inhibition,[2]; at 33.0 µM,97% (active)
same,growth inhibition,[2]; at 100.0 µM,98% (active)
same,growth inhibition,[3]; [16],-8%
same,growth inhibition,[3]; [17],-3%
same,growth inhibition,[3]; at 50.0 µM,88.8% (active)
same,growth inhibition,[4]; at 1.2 µM,-6%
same,growth inhibition,[4]; at 3.7 µM,-16%
same,growth inhibition,[4]; at 11.0 µM,53%
same,growth inhibition,[4]; at 33.0 µM,97% (active)
same,growth inhibition,[4]; at 100.0 µM,97% (active)
Cc1nc2sc3c(c2c(=O)o1)CCCC3,growth inhibition,[5]; at 1.2 µM,-1%
same,growth inhibition,[5]; at 3.7 µM,0%
same,growth inhibition,[5]; at 11.0 µM,1%
same,growth inhibition,[5]; at 33.0 µM,-1%
same,growth inhibition,[5]; at 100.0 µM,2%
same,growth inhibition,[6]; at 1.2 µM,-6%
same,growth inhibition,[6]; at 3.7 µM,-8%
same,growth inhibition,[6]; at 11.0 µM,-10%
same,growth inhibition,[6]; at 33.0 µM,-3%
same,growth inhibition,[6]; at 100.0 µM,-1%
same,growth inhibition,[7]; at 1.2 µM,-1%
same,growth inhibition,[7]; at 3.7 µM,-1%
same,growth inhibition,[7]; at 11.0 µM,18%
same,growth inhibition,[7]; at 33.0 µM,-2%
same,growth inhibition,[7]; at 100.0 µM,7%
same,growth inhibition,[8]; at 1.2 µM,0%
same,growth inhibition,[8]; at 3.7 µM,2%
same,growth inhibition,[8]; [16],18%
same,growth inhibition,[8]; at 11.0 µM,-11%
same,growth inhibition,[8]; at 33.0 µM,7%
same,growth inhibition,[8]; [17],10%
same,growth inhibition,[8]; at 50.0 µM,4.2%
same,growth inhibition,[8]; at 100.0 µM,5%
same,growth inhibition,[9]; at 1.2 µM,2%
same,growth inhibition,[9]; at 3.7 µM,2%
same,growth inhibition,[9]; [16],5%
same,growth inhibition,[9]; at 11.0 µM,2%
same,growth inhibition,[9]; at 33.0 µM,6%
same,growth inhibition,[9]; [17],-4%
same,growth inhibition,[9]; at 50.0 µM,25.3%
same,growth inhibition,[9]; at 100.0 µM,6%
same,growth inhibition,[10]; at 1.2 µM,0%
same,growth inhibition,[10]; at 3.7 µM,-4%
same,growth inhibition,[10]; at 11.0 µM,2%
same,growth inhibition,[10]; at 33.0 µM,13%
same,growth inhibition,[10]; at 100.0 µM,10%
same,growth inhibition,[11]; [16],-6%
same,growth inhibition,[11]; [17],14%
same,growth inhibition,[11]; at 50.0 µM,26.6%
same,growth inhibition,[12]; at 1.2 µM,-1%
same,growth inhibition,[12]; at 3.7 µM,1%
same,growth inhibition,[12]; at 11.0 µM,2%
same,growth inhibition,[12]; at 33.0 µM,6%
same,growth inhibition,[12]; at 100.0 µM,14%
same,growth inhibition,[13]; [16],23%
same,growth inhibition,[13]; [17],3%
same,growth inhibition,[13]; at 50.0 µM,4.5%
same,growth inhibition,[14]; at 1.2 µM,6%
same,growth inhibition,[14]; at 3.7 µM,18%
same,growth inhibition,[14]; [16],30%
same,growth inhibition,[14]; at 11.0 µM,31%
same,growth inhibition,[14]; at 33.0 µM,39%
same,growth inhibition,[14]; [17],51%
same,growth inhibition,[14]; at 50.0 µM,72.9% (active)
same,growth inhibition,[14]; at 100.0 µM,28%
same,growth inhibition,[15]; at 1.2 µM,-1%
same,growth inhibition,[15]; at 3.7 µM,1%
same,growth inhibition,[15]; at 11.0 µM,1%
same,growth inhibition,[15]; at 33.0 µM,3%
same,growth inhibition,[15]; at 100.0 µM,4%
same,growth inhibition,[1]; at 1.2 µM,1%
same,growth inhibition,[1]; at 3.7 µM,-3%
same,growth inhibition,[1]; at 11.0 µM,5%
same,growth inhibition,[1]; at 33.0 µM,2%
same,growth inhibition,[1]; at 100.0 µM,2%
same,growth inhibition,[2]; at 1.2 µM,-2%
same,growth inhibition,[2]; at 3.7 µM,-4%
same,growth inhibition,[2]; at 11.0 µM,-2%
same,growth inhibition,[2]; at 33.0 µM,1%
same,growth inhibition,[2]; at 100.0 µM,2%
same,growth inhibition,[3]; [16],-2%
same,growth inhibition,[3]; [17],-2%
same,growth inhibition,[3]; at 50.0 µM,26%
same,growth inhibition,[4]; at 1.2 µM,-3%
same,growth inhibition,[4]; at 3.7 µM,-3%
same,growth inhibition,[4]; at 11.0 µM,-4%
same,growth inhibition,[4]; at 33.0 µM,-15%
same,growth inhibition,[4]; at 100.0 µM,1%
O=[N+]([O-])c1ccc(/C=C\c2ccc3c(c2)OCO3)c([N+](=O)[O-])c1,growth inhibition,[5]; at 1.2 µM,-2%
same,growth inhibition,[5]; at 3.7 µM,-2%
same,growth inhibition,[5]; at 11.0 µM,2%
same,growth inhibition,[5]; at 33.0 µM,6%
same,growth inhibition,[5]; at 100.0 µM,35%
same,growth inhibition,[6]; at 1.2 µM,12%
same,growth inhibition,[6]; at 3.7 µM,30%
same,growth inhibition,[6]; at 11.0 µM,69%
same,growth inhibition,[6]; at 33.0 µM,84% (active)
same,growth inhibition,[6]; at 100.0 µM,78% (active)
same,growth inhibition,[7]; at 1.2 µM,-2%
same,growth inhibition,[7]; at 3.7 µM,2%
same,growth inhibition,[7]; at 11.0 µM,5%
same,growth inhibition,[7]; at 33.0 µM,20%
same,growth inhibition,[7]; at 100.0 µM,17%
same,growth inhibition,[8]; at 1.2 µM,3%
same,growth inhibition,[8]; at 3.7 µM,15%
same,growth inhibition,[8]; [16],33%
same,growth inhibition,[8]; at 11.0 µM,29%
same,growth inhibition,[8]; at 33.0 µM,54%
same,growth inhibition,[8]; [17],92% (active)
same,growth inhibition,[8]; at 50.0 µM,85.2% (active)
same,growth inhibition,[8]; at 100.0 µM,85% (active)
same,growth inhibition,[9]; at 1.2 µM,-3%
same,growth inhibition,[9]; at 3.7 µM,-3%
same,growth inhibition,[9]; [16],9%
same,growth inhibition,[9]; at 11.0 µM,3%
same,growth inhibition,[9]; at 33.0 µM,20%
same,growth inhibition,[9]; [17],97% (active)
same,growth inhibition,[9]; at 50.0 µM,83% (active)
same,growth inhibition,[9]; at 100.0 µM,80% (active)
same,growth inhibition,[10]; at 1.2 µM,1%
same,growth inhibition,[10]; at 3.7 µM,2%
same,growth inhibition,[10]; at 11.0 µM,12%
same,growth inhibition,[10]; at 33.0 µM,24%
same,growth inhibition,[10]; at 100.0 µM,80% (active)
same,growth inhibition,[11]; [16],11%
same,growth inhibition,[11]; [17],88% (active)
same,growth inhibition,[11]; at 50.0 µM,78.6% (active)
same,growth inhibition,[12]; at 1.2 µM,-2%
same,growth inhibition,[12]; at 3.7 µM,-3%
same,growth inhibition,[12]; at 11.0 µM,7%
same,growth inhibition,[12]; at 33.0 µM,16%
same,growth inhibition,[12]; at 100.0 µM,25%
same,growth inhibition,[13]; [16],2%
same,growth inhibition,[13]; [17],76% (active)
same,growth inhibition,[13]; at 50.0 µM,25.2%
same,growth inhibition,[14]; at 1.2 µM,-7%
same,growth inhibition,[14]; at 3.7 µM,-7%
same,growth inhibition,[14]; [16],2%
same,growth inhibition,[14]; at 11.0 µM,-5%
same,growth inhibition,[14]; at 33.0 µM,28%
same,growth inhibition,[14]; [17],93% (active)
same,growth inhibition,[14]; at 50.0 µM,99% (active)
same,growth inhibition,[14]; at 100.0 µM,68%
same,growth inhibition,[15]; at 1.2 µM,-2%
same,growth inhibition,[15]; at 3.7 µM,-3%
same,growth inhibition,[15]; at 11.0 µM,-1%
same,growth inhibition,[15]; at 33.0 µM,8%
same,growth inhibition,[15]; at 100.0 µM,66%
same,growth inhibition,[1]; at 1.2 µM,-1%
same,growth inhibition,[1]; at 3.7 µM,1%
same,growth inhibition,[1]; at 11.0 µM,7%
same,growth inhibition,[1]; at 33.0 µM,16%
same,growth inhibition,[1]; at 100.0 µM,63%
same,growth inhibition,[2]; at 1.2 µM,-2%
same,growth inhibition,[2]; at 3.7 µM,1%
same,growth inhibition,[2]; at 11.0 µM,9%
same,growth inhibition,[2]; at 33.0 µM,19%
same,growth inhibition,[2]; at 100.0 µM,79% (active)
same,growth inhibition,[3]; [16],12%
same,growth inhibition,[3]; [17],96% (active)
same,growth inhibition,[3]; at 50.0 µM,65.7%
same,growth inhibition,[4]; at 1.2 µM,-1%
same,growth inhibition,[4]; at 3.7 µM,6%
same,growth inhibition,[4]; at 11.0 µM,11%
same,growth inhibition,[4]; at 33.0 µM,27%
same,growth inhibition,[4]; at 100.0 µM,64%
